{
  "source": "PubChem BioAssay AID2284110",
  "about": "(EPA ToxCast)",
  "note": "Results filed as inconclusive are left out. Calls of active or inactive are those of the source. How the source made its calls: active means hit-call score of the fitted dose curve at least 0.9, where 1 is the maximum; inconclusive means response in the unintended direction; inactive means score below 0.9.",
  "data": [
    {"molecular_target": "human Adrenoceptor Receptor alpha1A Antagonism, conducted at France lab site, ADRA1A (gene 148) (UniProt P35348)", "sequence (P35348 whole entry, looked up)": "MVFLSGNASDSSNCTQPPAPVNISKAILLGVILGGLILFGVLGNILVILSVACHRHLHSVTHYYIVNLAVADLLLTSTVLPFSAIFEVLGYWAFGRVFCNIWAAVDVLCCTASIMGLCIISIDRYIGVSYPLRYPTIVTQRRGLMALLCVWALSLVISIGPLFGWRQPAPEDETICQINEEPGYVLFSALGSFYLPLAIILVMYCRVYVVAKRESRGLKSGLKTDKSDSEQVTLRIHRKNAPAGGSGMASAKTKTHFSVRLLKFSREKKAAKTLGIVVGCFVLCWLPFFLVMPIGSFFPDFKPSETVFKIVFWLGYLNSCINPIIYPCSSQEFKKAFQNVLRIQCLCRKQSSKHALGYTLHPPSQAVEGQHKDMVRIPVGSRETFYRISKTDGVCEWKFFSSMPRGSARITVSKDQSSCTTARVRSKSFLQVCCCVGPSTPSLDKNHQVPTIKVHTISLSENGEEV", "assay": "ERF_FR_GPCR_hADRA1A: Eurofins (ERF) G Protein-Coupled Receptor (GPCR) Radioligand Binding LeadHunter Assay for human Adrenoceptor Receptor alpha1A Antagonism, conducted at France lab site", "experimental": "ERF_FR_GPCR_hADRA1A is a biochemical, single-readout assay that uses extracted gene-proteins in a cell-free assay. Measurements were taken 1 hour after chemical dosing in a 96-well plate. See alpha1A Human Adrenoceptor GPCR Binding (Antagonist Radioligand) Assay, Cerep.ERF_FR_GPCR_hADRA1A is an assay component calculated from the ERF_FR_GPCR_hADRA1A assay. It is designed to measure radioligand binding using a type of binding reporter as detected by scintillation counting with radiometry technology.Data from the assay component ERF_FR_GPCR_hADRA1A was analyzed at the assay endpoint, ERF_FR_GPCR_hADRA1A, in the positive analysis fitting direction relative to DMSO as the negative control and baseline of activity. Using a type of binding reporter, loss-of-signal activity can be used to understand changes in binding as they relate to gene ADRA1A. To generalize the intended target to other relatable targets, this assay endpoint is annotated to the gpcr intended target family, where the subfamily is adrenoceptor.\nHuman cells are incubated for 60 minutes in room temprature, using [3H]prazosin ligand at 0.1 Kd (nM) with WB-4101 control inhibitor.Test Sample Requirements: Minimum for 1) Screen: 60 ul of 10 mM stock -OR- 1 mg (pre-weighed) for […] uM final testing. 2) Dose Response: 90 ul of 10 mM stock -OR- 1 mg (pre-weighed) for a top concentration at 10 uM.", "values": [
      {"smiles": "COc1cc(/C=C/C(=O)CC(=O)/C=C/c2ccc(O)c(OC)c2)ccc1O", "AC50": "258 nM (active)"},
      {"smiles": "O=C(/C=C/c1ccc(O)cc1)CC(=O)/C=C/c1ccc(O)cc1", "AC50": "205 nM (active)"}
    ]}
  ]
}
